According to PubChem BioAssay AID1159580 (chemical genetic matrix, 2015):
Out of some 5,500 compounds screened, about 2,000 (36%) were called active. Another 18% or so got no clear call; they are omitted. The list shows a part of the results. Values without a mark were called inactive. Rule as the data show it: active = normalized growth mostly below about 0.91 (no sharp cut-off); inconclusive = no clear call, values can overlap the other calls; inactive = mostly above about 0.92.

Assay: chemical genetic growth profiling, strain panel (AID 1159580);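 also: tested at 20 µM; growth read once vehicle control cultures reached saturation at 30 °C; 1 = growth at the plate median or of vehicle wells; lower values mean less growth of the strain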
Details: growth OD
[1] = S. cerevisiae deletion strains, locus YDL101C, strain DUN1, stronger effect = lower value
[2] = S. cerevisiae deletion strains, locus YHR030C, strain SLT2, stronger effect = lower value
[3] = S. cerevisiae deletion strains, locus YAL013W, strain DEP1, stronger effect = lower value
[4] = S. cerevisiae deletion strains, locus YAL040C, strain CLN3, stronger effect = lower value
[5] = S. cerevisiae deletion strains, locus YCL061C, strain MRC1 (second series), stronger effect = lower value
[6] = S. cerevisiae deletion strains, locus YDR150W, strain NUM1, stronger effect = lower value
[7] = S. cerevisiae deletion strains, locus YDR363W, strain ESC2, stronger effect = lower value
[8] = S. cerevisiae deletion strains, locus YER002W, strain NOP16, stronger effect = lower value
[9] = S. cerevisiae deletion strains, locus YGR078C, strain PAC10, stronger effect = lower value
[10] = S. cerevisiae deletion strains, locus YGR229C, strain SMI1, stronger effect = lower value
[11] = S. cerevisiae deletion strains, locus YJR075W, strain HOC1, stronger effect = lower value
[12] = S. cerevisiae deletion strains, locus YMR307W, strain GAS1, stronger effect = lower value
[13] = S. cerevisiae deletion strains, locus YNL128W, strain TEP1, stronger effect = lower value
[14] = S. cerevisiae deletion strains, locus YNL175C, strain NOP13, stronger effect = lower value
[15] = S. cerevisiae deletion strains, locus YNL197C, strain WHI3, stronger effect = lower value
[16] = S. cerevisiae deletion strains, locus YNL224C, strain SQS1, stronger effect = lower value
[17] = S. cerevisiae deletion strains, locus YNL322C, strain KRE1, stronger effect = lower value
[18] = S. cerevisiae deletion strains, locus YOR083W, strain WHI5 (second series), stronger effect = lower value
[19] = S. cerevisiae deletion strains, locus YPL055C, strain LGE1, stronger effect = lower value
[20] = S. cerevisiae deletion strains, locus YPL241C, strain CIN2, stronger effect = lower value
[21] = S. cerevisiae deletion strains, locus YMR263W, strain SAP30, stronger effect = lower value
[22] = S. cerevisiae deletion strains, locus YNL153C, strain GIM3, stronger effect = lower value

Cn1c([N+](=O)[O-])cnc1/C=C(\C#N)C(=O)Nc1ccc(F)cc1
normalized growth (S. cerevisiae deletion strains, locus YAR019C, strain CDC15, stronger effect = lower value): 0.267 (active)
normalized growth (S. cerevisiae deletion strains, locus YBL105C, strain PKC1, stronger effect = lower value): 0.368 (active)
normalized growth (S. cerevisiae deletion strains, locus YBR135W, strain CKS1, stronger effect = lower value): 0.436 (active)
normalized growth (S. cerevisiae deletion strains, locus YBR136W, strain MEC1, stronger effect = lower value): 0.608 (active)
normalized growth (S. cerevisiae deletion strains, locus YBR160W, strain CDC28, stronger effect = lower value): 0.639 (active)
normalized growth (S. cerevisiae deletion strains, locus YDL017W, strain CDC7, stronger effect = lower value): 0.541 (active)
normalized growth (S. cerevisiae deletion strains, locus YDL028C, strain MPS1, stronger effect = lower value): 0.874 (active)
normalized growth [1]: 0.852 (active)
normalized growth (S. cerevisiae deletion strains, locus YDL108W, strain KIN28, stronger effect = lower value): 0.92
normalized growth (S. cerevisiae deletion strains, locus YDL214C, strain PRR2, stronger effect = lower value): 0.37 (active)
normalized growth (S. cerevisiae deletion strains, locus YDR052C, strain DBF4, stronger effect = lower value): 0.936
normalized growth (S. cerevisiae deletion strains, locus YDR226W, strain ADK1, stronger effect = lower value): 0.642 (active)
normalized growth (S. cerevisiae deletion strains, locus YDR477W, strain SNF1, stronger effect = lower value): 0.104 (active)
normalized growth (S. cerevisiae deletion strains, locus YER123W, strain YCK3, stronger effect = lower value): 0.408 (active)
normalized growth (S. cerevisiae deletion strains, locus YER133W, strain GLC7, stronger effect = lower value): 0.3 (active)
normalized growth (S. cerevisiae deletion strains, locus YFL009W, strain cdc4, stronger effect = lower value): 0.913
normalized growth (S. cerevisiae deletion strains, locus YFL029C, strain CAK1, stronger effect = lower value): 0.542 (active)
normalized growth (S. cerevisiae deletion strains, locus YFR019W, strain FAB1, stronger effect = lower value): 0.262 (active)
normalized growth (S. cerevisiae deletion strains, locus YFR028C, strain CDC14, stronger effect = lower value): 0.2 (active)
normalized growth (S. cerevisiae deletion strains, locus YGR040W, strain KSS1, stronger effect = lower value): 0.139 (active)
normalized growth (S. cerevisiae deletion strains, locus YGR052W, strain FMP48, stronger effect = lower value): 0.305 (active)
normalized growth (S. cerevisiae deletion strains, locus YGR092W, strain DBF2, stronger effect = lower value): 0.118 (active)
normalized growth [2]: 0.234 (active)
normalized growth (S. cerevisiae deletion strains, locus YHR079C, strain IRE1, stronger effect = lower value): 0.366 (active)
normalized growth (S. cerevisiae deletion strains, locus YHR082C, strain KSP1, stronger effect = lower value): 0.371 (active)
normalized growth (S. cerevisiae deletion strains, locus YHR205W, strain SCH9, stronger effect = lower value): 0.0146 (active)
normalized growth (S. cerevisiae deletion strains, locus YIL147C, strain SLN1, stronger effect = lower value): 0.741 (active)
normalized growth (S. cerevisiae deletion strains, locus YJL095W, strain BCK1, stronger effect = lower value): 0.149 (active)
normalized growth (S. cerevisiae deletion strains, locus YJL157C, strain FAR1, stronger effect = lower value): 0.346 (active)
normalized growth (S. cerevisiae deletion strains, locus YJR016C, strain ILV3, stronger effect = lower value): 0.436 (active)
normalized growth (S. cerevisiae deletion strains, locus YJR066W, strain TOR1 (second series), stronger effect = lower value): 0.116 (active)
normalized growth (S. cerevisiae deletion strains, locus YJR066W, strain TOR1, stronger effect = lower value): 0.207 (active)
normalized growth (S. cerevisiae deletion strains, locus YKL048C, strain ELM1, stronger effect = lower value): 0.168 (active)
normalized growth (S. cerevisiae deletion strains, locus YKL067W, strain YNK1, stronger effect = lower value): 0.43 (active)
normalized growth (S. cerevisiae deletion strains, locus YKL101W, strain HSL1, stronger effect = lower value): 0.157 (active)
normalized growth (S. cerevisiae deletion strains, locus YKL193C, strain SDS22, stronger effect = lower value): 0.399 (active)
normalized growth (S. cerevisiae deletion strains, locus YKL203C, strain TOR2, stronger effect = lower value): 0.119 (active)
normalized growth (S. cerevisiae deletion strains, locus YLR113W, strain HOG1, stronger effect = lower value): 0.319 (active)
normalized growth (S. cerevisiae deletion strains, locus YLR133W, strain CKI1, stronger effect = lower value): 0.111 (active)
normalized growth (S. cerevisiae deletion strains, locus YLR403W, strain SFP1, stronger effect = lower value): 0.0176 (active)
normalized growth (S. cerevisiae deletion strains, locus YML070W, strain DAK1, stronger effect = lower value): 0.28 (active)
normalized growth (S. cerevisiae deletion strains, locus YMR001C, strain CDC5, stronger effect = lower value): 0.438 (active)
normalized growth (S. cerevisiae deletion strains, locus YMR205C, strain PFK2 (second series), stronger effect = lower value): 0.139 (active)
normalized growth (S. cerevisiae deletion strains, locus YMR277W, strain FCP1, stronger effect = lower value): 0.347 (active)
normalized growth (S. cerevisiae deletion strains, locus YNL006W, strain LST8, stronger effect = lower value): 0.219 (active)
normalized growth (S. cerevisiae deletion strains, locus YNL020C, strain ARK1, stronger effect = lower value): 0.119 (active)
normalized growth (S. cerevisiae deletion strains, locus YNL161W, strain CBK1, stronger effect = lower value): 0.324 (active)
normalized growth (S. cerevisiae deletion strains, locus YNL183C, strain NPR1, stronger effect = lower value): 0.168 (active)
normalized growth (S. cerevisiae deletion strains, locus YNL207W, strain RIO2, stronger effect = lower value): 0.635 (active)
normalized growth (S. cerevisiae deletion strains, locus YNL222W, strain SSU72, stronger effect = lower value): 0.411 (active)
normalized growth (S. cerevisiae deletion strains, locus YNL307C, strain MCK1 (second series), stronger effect = lower value): 0.117 (active)
normalized growth (S. cerevisiae deletion strains, locus YOL078W, strain AVO1, stronger effect = lower value): 0.47 (active)
normalized growth (S. cerevisiae deletion strains, locus YOL136C, strain PFK27, stronger effect = lower value): 0.431 (active)
normalized growth (S. cerevisiae deletion strains, locus YOR061W, strain CKA2, stronger effect = lower value): 0.168 (active)
normalized growth (S. cerevisiae deletion strains, locus YOR119C, strain RIO1, stronger effect = lower value): 0.162 (active)
normalized growth (S. cerevisiae deletion strains, locus YOR231W, strain MKK1, stronger effect = lower value): 0.418 (active)
normalized growth (S. cerevisiae deletion strains, locus YOR329C, strain SCD5, stronger effect = lower value): 0.372 (active)
normalized growth (S. cerevisiae deletion strains, locus YPL031C, strain PHO85, stronger effect = lower value): 0.104 (active)
normalized growth (S. cerevisiae deletion strains, locus YPL153C, strain RAD53, stronger effect = lower value): 0.112 (active)
normalized growth (S. cerevisiae deletion strains, locus YPL204W, strain HRR25, stronger effect = lower value): 0.109 (active)
normalized growth (S. cerevisiae deletion strains, locus YPL209C, strain IPL1, stronger effect = lower value): 0.476 (active)
normalized growth (S. cerevisiae deletion strains, locus YPL256C, strain CLN2, stronger effect = lower value): 0.448 (active)
normalized growth (S. cerevisiae deletion strains, locus YPR025C, strain CCL1, stronger effect = lower value): 0.403 (active)
normalized growth (S. cerevisiae deletion strains, locus YPR106W, strain ISR1, stronger effect = lower value): 0.968

N#C/C(=C\c1ccc(O)c(O)c1)C(=O)Nc1ccccc1
normalized growth [3]: 0.988
normalized growth [4]: 1
normalized growth [5]: 1.01
normalized growth [6]: 0.996
normalized growth [7]: 1.05
normalized growth [8]: 1.01
normalized growth [9]: 1.05
normalized growth [10]: 0.966
normalized growth [11]: 1.01
normalized growth [12]: 1
normalized growth [13]: 1.04
normalized growth [14]: 1.03
normalized growth [15]: 1
normalized growth [16]: 1.03
normalized growth [17]: 0.989
normalized growth [18]: 1.02
normalized growth [19]: 1.01
normalized growth [20]: 1.01

CN(C)/C=C(\C#N)C(=O)Nc1ccc(F)c(Cl)c1
normalized growth [3]: 0.971
normalized growth (S. cerevisiae deletion strains, locus YBR229C, strain ROT2, stronger effect = lower value): 1.01
normalized growth (S. cerevisiae deletion strains, locus YCL061C, strain MRC1, stronger effect = lower value): 0.978
normalized growth [1]: 0.981
normalized growth [6]: 0.991
normalized growth (S. cerevisiae deletion strains, locus YEL061C, strain CIN8, stronger effect = lower value): 1.01
normalized growth [9]: 0.992
normalized growth [2]: 0.983
normalized growth (S. cerevisiae deletion strains, locus YHR087W, strain rtc3, stronger effect = lower value): 1.01
normalized growth (S. cerevisiae deletion strains, locus YJR043C, strain POL32, stronger effect = lower value): 0.97
normalized growth [11]: 1.01
normalized growth (S. cerevisiae deletion strains, locus YKL190W, strain CNB1, stronger effect = lower value): 1.01
normalized growth (S. cerevisiae deletion strains, locus YLR039C, strain RIC1, stronger effect = lower value): 1.07
normalized growth (S. cerevisiae deletion strains, locus YLR058C, strain SHM2 (second series), stronger effect = lower value): 1.01
normalized growth (S. cerevisiae deletion strains, locus YLR085C, strain ARP6, stronger effect = lower value): 0.912
normalized growth (S. cerevisiae deletion strains, locus YLR262C, strain YPT6, stronger effect = lower value): 1.16
normalized growth (S. cerevisiae deletion strains, locus YML094W, strain GIM5, stronger effect = lower value): 0.988
normalized growth (S. cerevisiae deletion strains, locus YMR219W, strain ESC1, stronger effect = lower value): 1.01
normalized growth [21]: 1
normalized growth [13]: 1
normalized growth [22]: 0.976
normalized growth (S. cerevisiae deletion strains, locus YNL298W, strain CLA4 (second series), stronger effect = lower value): 0.97
normalized growth [17]: 1.02
normalized growth (S. cerevisiae deletion strains, locus YNR030W, strain Alg12, stronger effect = lower value): 1.01
normalized growth (S. cerevisiae deletion strains, locus YOL006C, strain TOP1, stronger effect = lower value): 0.965
normalized growth [19]: 0.959
normalized growth [20]: 0.977
normalized growth (S. cerevisiae deletion strains, locus YPR135W, strain CTF4, stronger effect = lower value): 0.991
normalized growth (S. cerevisiae strains, strain wild type, stronger effect = lower value): 1.01

Nc1nc2[nH]c(=O)cnc2c(=O)[nH]1
normalized growth [3]: 0.996
normalized growth [4]: 1.06
normalized growth [5]: 0.994
normalized growth [7]: 0.985
normalized growth [8]: 0.949
normalized growth [10]: 1.01
normalized growth [21]: 0.99
normalized growth [14]: 0.983
normalized growth [15]: 0.977
normalized growth [16]: 0.987
normalized growth [17]: 1.01
normalized growth [18]: 0.988

CCCCCCCCCCCCC/C=C/[C@@H](O)[C@@H](N)CO
normalized growth [3]: 0.877 (active)
normalized growth [4]: 0.984
normalized growth [5]: 0.925 (active)
normalized growth [6]: 0.848 (active)
normalized growth [7]: 0.929
normalized growth [8]: 1.02
normalized growth [9]: 1.01
normalized growth [10]: 0.172 (active)
normalized growth [11]: 0.644 (active)
normalized growth [12]: 1.02
normalized growth [22]: 0.844
normalized growth [14]: 1.19 [resistant] (active)
normalized growth [15]: 1.1
normalized growth [16]: 1.06
normalized growth [18]: 1.11
normalized growth [19]: 0.757 (active)
normalized growth [20]: 0.926 (active)

CCCCCCCCCCCCCCC[C@H](O)[C@H](N)CO
normalized growth [3]: 0.976
normalized growth [4]: 1.05
normalized growth [5]: 0.987
normalized growth [7]: 0.99
normalized growth [8]: 1.03
normalized growth [9]: 1.01
normalized growth [12]: 1.01
normalized growth [13]: 0.222 (active)
normalized growth [14]: 0.643 (active)
normalized growth [15]: 1.12 [resistant] (active)
normalized growth [16]: 0.928
normalized growth [18]: 0.811 (active)
normalized growth [19]: 1.02
normalized growth [20]: 0.998
